{
  "source": "PubChem BioAssay AID1572",
  "about": "(National Center for Advancing Translational Sciences (NCATS), 2009)",
  "note": "Inconclusive results are not listed. A call without a number means that no potency is given here. Calls of active or inactive are those of the source. Calls come from the whole dose curve; as a rule, active = well fitted curve in either direction with a large enough effect; inconclusive = small, poorly fitted or top-dose-only effect; inactive = flat fitted curve, though single readings scatter.",
  "data": [
    {"assay": "Total Fluorescence Confirmation Counterscreen for Inhibitors of the Interaction of Thyroid Hormone Receptor and Steroid Receptor Coregulator 2", "conditions": "Texas Red total fluorescence, TRbeta/SRC2 FP artifact counterscreen; series mostly up to 92.2 µM", "from_the_text": "NIH Molecular Libraries Probe Production Network [MLPCN] NIH Chemical Genomics Center [NCGC] MLPCN Grant: DK058080 Assay Provider: R. Kip Guy, St. Jude Children's Research Hospital NCGC Assay Overview: Thyroid receptor (TR) regulates many homeostatic processes including basal metabolism, cardiovascular function, body weight, and lipid trafficking. TR modulators are potential therapeutics for obesity and hyperlipidemias but current thyroid analogs have undesirable side effects, particularly cardiac stimulation. To identify inhibitors that specifically prevent the interaction of TR with the steroid receptor coregulator 2 (SRC2), a fluorescence polarization assay was screened. This assay detects interaction of the ligand-binding domain of human TRbeta with a Texas Red labeled SRC2 peptide, corresponding to a 20 amino acid region of the nuclear receptor interaction domain (Arnold et al., 2006). Total fluorescence (555 nm excitation and 632 nm emission) was measured to identify potential fluorescent and light absorbing compounds. Such compounds may be artifacts that interfere with the fluorescence polarization assay. This assay is a confirmation assay for AID 1479. Arnold, L. A.; Estebanez-Perpina, E.; Togashi, M.; Shelat, A.; Ocasio, C. A.; McReynolds, A. C.; Nguyen, P.; Baxter, J. D.; Fletterick, R. J.; Webb, P.; Guy, R. K. A high-throughput screening method to identify small molecule inhibitors of thyroid hormone receptor coactivator binding. Sci STKE 2006, p 13.\nNCGC Assay Protocol Summary: For screening, 5 uL/well 0.6 uM TRbeta and 20 nM SRC2 Texas Red in protein buffer (20mM Tris hydrochloride, 100mM NaCl, 10% glycerol, 1mM EDTA, 0.01% NP-40, 1mM DTT, 1uM T3 and 5% DMSO) was dispensed into black solid 1536-well plates (Grenier) using a solenoid-based dispenser. Following transfer of 23 nL compound or DMSO vehicle by a pin tool, the plates were centrifuged 15 s at 1000 RPM and incubated 5 hr at ambient temperature. The plates were read by an Envision (Perkin Elmer) to detect fluorescence polarization of SRC2 Texas Red (555 nm excitation and 632 nm emission). Data were normalized to unbound (all components except TRbeta) and bound SRC2 Texas Red controls. Total fluorescence (TF) was calculated as follows: TF = S + 2P where S and P are fluorescence readings in the parallel and perpendicular channels, respectively. In this assay, we provide % activity data for each concentration as well as potencies for the active compounds.", "values": [
      {"molecule": "C=CCNC(=O)/C(C#N)=C\\c1cc(Cl)c(OCC)c(OC)c1", "Potency": "inactive"},
      {"molecule": "CN1c2ccccc2C(C)(C)C12C=Nc1c(ccc3ccccc13)O2", "note": "(stereo not given)", "Potency": "inactive"},
      {"molecule": "Nc1cccnc1Sc1cc(Cl)c(Cl)cc1Cl", "Potency": "inactive"},
      {"molecule": "Cc1[nH][nH]c(=O)c1C(c1ccc(-c2ccccc2C(=O)O)o1)c1c(C)[nH][nH]c1=O", "Potency": "inactive"},
      {"molecule": "CC(NC(=O)Nc1ccc(O)cc1)(C(F)(F)F)C(F)(F)F", "Potency": "inactive"},
      {"molecule": "Nc1c(C(=O)NCc2ccco2)c2nc3ccccc3nc2n1CCc1ccccc1", "Potency": "inactive"},
      {"molecule": "COc1cc(NC(C)CCCN)c2ncccc2c1", "note": "(stereo not given)", "Potency": "inactive"},
      {"molecule": "COc1cc(/C=C(\\C#N)C(=O)NCC2CCCO2)ccc1OCCC(C)C", "note": "(stereo not given)", "Potency": "inactive"},
      {"molecule": "CCSc1ncc(Cl)c(C(=O)Nc2nc3ccc(OC)cc3s2)n1", "Potency": "inactive"},
      {"molecule": "COc1ccc(C(=O)/C=C/Nc2ccc(S(=O)(=O)Nc3ncccn3)cc2)cc1", "Potency": "inactive"},
      {"molecule": "CCOc1ccc(C2=Cc3cc(OC)c(OC)cc3C(=C(Cl)Cl)O2)cc1", "Potency": "inactive"},
      {"molecule": "Cn1c(CCN2CCCCC2)nc2cc(NS(=O)(=O)c3ccc(Cl)cc3)ccc21", "Potency": "inactive"},
      {"molecule": "COc1ccc(-c2nc(CS(=O)CC(=O)NCc3ccccn3)c(C)o2)cc1", "note": "(stereo not given)", "Potency": "35.5 µM [fluorescent] (active)"},
      {"molecule": "Cc1ccc(OC(=S)Nc2ccc(O)cc2)cc1", "Potency": "inactive"},
      {"molecule": "O=C(O)/C=C/C(=O)Nc1ccc(SC(F)(F)C(F)(F)C(F)(F)F)cc1", "Potency": "inactive"},
      {"molecule": "COn1c2c(c3c4nonc4ccc31)CCCC2", "Potency": "inactive"},
      {"molecule": "Cc1nc2ccccc2n2c(O)c(CC(=O)O)cc12", "Potency": "31.6 µM [fluorescent] (active)"},
      {"molecule": "Cc1cc2ccccc2n1CCNC(=O)C(C)Oc1ccccc1", "note": "(stereo not given)", "Potency": "inactive"},
      {"molecule": "COc1cc(C(c2c(C)[nH][nH]c2=O)c2c(C)[nH][nH]c2=O)ccc1OC(=O)c1ccccc1OC", "Potency": "inactive"},
      {"molecule": "N/C(Cc1cccc2ccccc12)=N\\OC(=O)c1cccs1", "Potency": "inactive"},
      {"molecule": "COc1cc(NCCCC(C)N)c2ncccc2c1", "note": "(stereo not given)", "Potency": "inactive"},
      {"molecule": "CC1=NN(c2ccc(F)cc2)C(=O)C1C(c1cccc(O)c1)c1c(C)[nH]n(-c2ccc(F)cc2)c1=O", "note": "(stereo not given)", "Potency": "inactive"},
      {"molecule": "Cc1cc2c(NC(=O)Nc3ccccc3)cccc2nn1", "Potency": "inactive"},
      {"molecule": "O=c1[nH]c(Nc2ccc(F)cc2)cc2ccccc12", "Potency": "inactive"},
      {"molecule": "O=C(/C=C/c1ccco1)NC(=S)Nc1cc(C(F)(F)F)ccc1N1CCOCC1", "Potency": "inactive"},
      {"molecule": "COC(=O)/C(=C/Nc1ccc(O)cc1)[N+](=O)[O-]", "Potency": "inactive"},
      {"molecule": "O=c1cc(C23CC4CC(CC(C4)C2)C3)[nH][nH]1", "Potency": "inactive"},
      {"molecule": "O=C(NNc1cc(N2CCOCC2)nc(N2CCOCC2)n1)c1ccc(Cl)c(Cl)c1", "Potency": "39.8 µM [quencher] (active)"},
      {"molecule": "CCC(CNc1cc(OC)cc2cccnc12)NC1CCCCC1", "note": "(stereo not given)", "Potency": "inactive"},
      {"molecule": "CCCCOc1ccc(C(=O)CCN2CCCCC2)cc1", "Potency": "inactive"},
      {"molecule": "O=C(Nc1nc2ccc(Cl)cc2s1)c1ccc(N2CCCCC2)c([N+](=O)[O-])c1", "Potency": "inactive"},
      {"molecule": "CCC(NC(=O)Nc1ccc(O)cc1)(C(F)(F)F)C(F)(F)F", "Potency": "inactive"},
      {"molecule": "CC1=NN(Cc2ccccc2)C(=O)C1", "Potency": "inactive"},
      {"molecule": "CCC(C)NC(=O)COC(=O)c1csc2c1CCCC2", "note": "(stereo not given)", "Potency": "inactive"},
      {"molecule": "Cc1nc2c3cc(F)ccc3n(Cc3ccccc3F)c2s1", "Potency": "inactive"},
      {"molecule": "CCCCOc1ccc(C(=O)CCN2CCOCC2)cc1", "Potency": "inactive"},
      {"molecule": "Cc1ccc2c(CC(=O)Nc3c(C(=O)c4ccc(F)cc4)oc4ccccc34)coc2c1C", "Potency": "inactive"},
      {"molecule": "CCOC(=O)c1cnc2nc(NCc3ccc(OC)c(OC)c3)[nH]n2c1=O", "Potency": "inactive"},
      {"molecule": "CCOc1cc(C(c2c(C)[nH][nH]c2=O)c2c(C)[nH][nH]c2=O)ccc1OC(=O)c1cccc([N+](=O)[O-])c1", "Potency": "inactive"},
      {"molecule": "Nc1cc(N)c(OCC(F)(F)F)cc1OCC(F)(F)F", "Potency": "inactive"}
    ]}
  ]
}
